Among the data in ChEMBL document CHEMBL1961873, “Compounds: GSK PKIS; Assays: Nanosyn kinase panel” (2012) are inhibition values, retold here.

The target of test [1] is Ribosomal protein S6 kinase alpha-6 (Homo sapiens) (UniProt Q9UK32). To be noted: at 1 µM.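 Note: each value is a mean inhibition of RSK4 from a GSK PKIS panel screen.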
Test [2] deals with T1, Serine/threonine-protein kinase Sgk1 (Homo sapiens) (UniProt O00141).
T1 sequence (whole entry): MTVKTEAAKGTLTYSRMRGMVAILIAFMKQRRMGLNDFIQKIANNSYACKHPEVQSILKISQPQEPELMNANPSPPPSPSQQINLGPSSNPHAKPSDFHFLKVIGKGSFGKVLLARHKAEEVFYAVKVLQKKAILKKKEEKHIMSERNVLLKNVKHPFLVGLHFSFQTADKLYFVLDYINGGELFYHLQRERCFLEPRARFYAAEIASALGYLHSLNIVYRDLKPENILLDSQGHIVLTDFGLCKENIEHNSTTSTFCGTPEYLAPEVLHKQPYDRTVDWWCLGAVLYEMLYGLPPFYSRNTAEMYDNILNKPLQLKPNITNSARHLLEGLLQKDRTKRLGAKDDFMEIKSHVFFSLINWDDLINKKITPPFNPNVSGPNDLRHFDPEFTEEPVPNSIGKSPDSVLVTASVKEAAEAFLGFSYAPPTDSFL
To be noted: at 0.1 µM.

Test [3] has as its target T1, Serine/threonine-protein kinase Sgk1 (Homo sapiens). To be noted: at 1 µM.
In test [4] the target is T2, Serine/threonine-protein kinase Sgk2 (Homo sapiens) (UniProt Q9HBY8).
T2 sequence (whole entry): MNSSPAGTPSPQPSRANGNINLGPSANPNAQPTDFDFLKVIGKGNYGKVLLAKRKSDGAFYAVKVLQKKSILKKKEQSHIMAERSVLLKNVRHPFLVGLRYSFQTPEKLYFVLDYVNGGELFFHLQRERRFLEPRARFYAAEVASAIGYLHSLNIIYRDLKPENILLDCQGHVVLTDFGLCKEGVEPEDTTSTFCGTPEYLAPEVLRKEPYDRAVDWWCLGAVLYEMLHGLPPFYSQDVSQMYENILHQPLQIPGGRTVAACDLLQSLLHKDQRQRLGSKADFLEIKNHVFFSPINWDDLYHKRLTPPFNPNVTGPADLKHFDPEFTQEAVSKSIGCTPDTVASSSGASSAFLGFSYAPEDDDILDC
The following applies: at 0.1 µM.

Test [5] addresses T2, Serine/threonine-protein kinase Sgk2 (Homo sapiens). To be noted: at 1 µM.
In test [6] the target is T3, Serine/threonine-protein kinase Sgk3 (Homo sapiens) (UniProt Q96BR1).
T3 sequence (whole entry): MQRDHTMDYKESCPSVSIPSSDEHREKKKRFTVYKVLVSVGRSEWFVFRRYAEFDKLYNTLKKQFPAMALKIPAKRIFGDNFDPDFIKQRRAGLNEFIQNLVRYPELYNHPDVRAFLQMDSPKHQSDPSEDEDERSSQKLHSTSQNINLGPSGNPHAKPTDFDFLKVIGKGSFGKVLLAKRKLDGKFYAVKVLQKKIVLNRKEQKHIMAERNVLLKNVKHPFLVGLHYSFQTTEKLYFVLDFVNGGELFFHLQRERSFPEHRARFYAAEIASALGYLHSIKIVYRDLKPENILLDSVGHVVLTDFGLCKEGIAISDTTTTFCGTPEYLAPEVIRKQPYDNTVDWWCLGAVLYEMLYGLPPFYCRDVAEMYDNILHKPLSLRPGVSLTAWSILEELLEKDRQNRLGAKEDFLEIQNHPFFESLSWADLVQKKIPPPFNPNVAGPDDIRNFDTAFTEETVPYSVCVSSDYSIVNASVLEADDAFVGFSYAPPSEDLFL
The following applies: at 0.1 µM.

For test [7], the target named is T3, Serine/threonine-protein kinase Sgk3 (Homo sapiens). To be noted: at 1 µM.
Test [8] deals with 5'-AMP-activated protein kinase catalytic subunit alpha-1 (Homo sapiens) (UniProt Q13131). To be noted: at 0.1 µM.
5'-AMP-activated protein kinase catalytic subunit alpha-1 (Homo sapiens), sequence (Q13131 whole entry, looked up): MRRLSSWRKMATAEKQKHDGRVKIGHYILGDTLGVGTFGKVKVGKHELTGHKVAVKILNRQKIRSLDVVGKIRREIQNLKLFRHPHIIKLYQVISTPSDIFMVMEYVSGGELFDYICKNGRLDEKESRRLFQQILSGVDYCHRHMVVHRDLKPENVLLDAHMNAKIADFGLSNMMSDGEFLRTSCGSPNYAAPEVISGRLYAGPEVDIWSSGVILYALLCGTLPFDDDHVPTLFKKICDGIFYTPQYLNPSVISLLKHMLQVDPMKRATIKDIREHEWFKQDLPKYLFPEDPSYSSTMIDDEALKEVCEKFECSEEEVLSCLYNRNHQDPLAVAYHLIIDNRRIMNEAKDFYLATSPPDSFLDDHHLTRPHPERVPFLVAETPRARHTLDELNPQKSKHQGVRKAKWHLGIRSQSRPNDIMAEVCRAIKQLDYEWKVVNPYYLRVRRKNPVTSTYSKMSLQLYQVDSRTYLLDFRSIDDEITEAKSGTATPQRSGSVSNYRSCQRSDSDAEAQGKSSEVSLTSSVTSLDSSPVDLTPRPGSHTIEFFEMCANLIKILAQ
Test [9] has the same target. The following applies: at 1 µM.
In test [10] the target is 5'-AMP-activated protein kinase catalytic subunit alpha-2 (Homo sapiens) (UniProt P54646). The following applies: at 0.1 µM.
5'-AMP-activated protein kinase catalytic subunit alpha-2 (Homo sapiens), sequence (P54646 whole entry, looked up): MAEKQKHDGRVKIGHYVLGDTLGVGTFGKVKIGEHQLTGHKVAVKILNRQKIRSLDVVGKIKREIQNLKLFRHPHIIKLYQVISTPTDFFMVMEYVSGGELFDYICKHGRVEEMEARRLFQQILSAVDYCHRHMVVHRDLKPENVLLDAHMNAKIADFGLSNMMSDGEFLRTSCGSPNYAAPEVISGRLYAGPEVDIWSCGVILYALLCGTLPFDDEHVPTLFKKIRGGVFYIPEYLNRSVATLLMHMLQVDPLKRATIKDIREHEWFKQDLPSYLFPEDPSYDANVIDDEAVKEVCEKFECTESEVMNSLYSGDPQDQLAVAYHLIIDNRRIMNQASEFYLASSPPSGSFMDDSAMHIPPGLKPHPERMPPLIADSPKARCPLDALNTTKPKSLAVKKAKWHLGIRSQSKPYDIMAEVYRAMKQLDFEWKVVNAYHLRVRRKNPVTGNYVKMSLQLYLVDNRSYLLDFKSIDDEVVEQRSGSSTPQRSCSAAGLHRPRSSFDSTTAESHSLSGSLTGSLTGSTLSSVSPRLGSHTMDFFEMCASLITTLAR
Test [11] shares this target. The following applies: at 1 µM.
In test [12] the target is T4, NUAK family SNF1-like kinase 1 (Homo sapiens) (UniProt O60285).
T4 sequence (whole entry): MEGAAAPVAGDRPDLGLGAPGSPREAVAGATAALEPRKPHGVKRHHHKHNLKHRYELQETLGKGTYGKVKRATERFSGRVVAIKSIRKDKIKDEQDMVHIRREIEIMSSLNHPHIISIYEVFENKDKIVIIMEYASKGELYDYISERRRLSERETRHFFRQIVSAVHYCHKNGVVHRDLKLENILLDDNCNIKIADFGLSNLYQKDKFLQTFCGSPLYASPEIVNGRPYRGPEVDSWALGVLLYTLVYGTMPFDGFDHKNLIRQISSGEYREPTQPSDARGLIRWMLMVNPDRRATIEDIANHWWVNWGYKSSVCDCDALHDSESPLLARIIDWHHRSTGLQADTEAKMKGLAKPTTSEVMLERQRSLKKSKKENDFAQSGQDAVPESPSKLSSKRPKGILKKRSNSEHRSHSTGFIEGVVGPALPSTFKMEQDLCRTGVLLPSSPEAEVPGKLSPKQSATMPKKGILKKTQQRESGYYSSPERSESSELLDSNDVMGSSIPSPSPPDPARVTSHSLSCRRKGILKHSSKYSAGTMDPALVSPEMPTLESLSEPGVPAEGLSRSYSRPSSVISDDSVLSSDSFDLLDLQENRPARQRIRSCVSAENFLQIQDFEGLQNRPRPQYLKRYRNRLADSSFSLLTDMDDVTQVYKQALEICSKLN
To be noted: at 0.1 µM.

Test [13] deals with T4, NUAK family SNF1-like kinase 1 (Homo sapiens). To be noted: at 1 µM.
Test [14] deals with T5, Serine/threonine-protein kinase BRSK1 (Homo sapiens) (UniProt Q8TDC3).
T5 sequence (whole entry): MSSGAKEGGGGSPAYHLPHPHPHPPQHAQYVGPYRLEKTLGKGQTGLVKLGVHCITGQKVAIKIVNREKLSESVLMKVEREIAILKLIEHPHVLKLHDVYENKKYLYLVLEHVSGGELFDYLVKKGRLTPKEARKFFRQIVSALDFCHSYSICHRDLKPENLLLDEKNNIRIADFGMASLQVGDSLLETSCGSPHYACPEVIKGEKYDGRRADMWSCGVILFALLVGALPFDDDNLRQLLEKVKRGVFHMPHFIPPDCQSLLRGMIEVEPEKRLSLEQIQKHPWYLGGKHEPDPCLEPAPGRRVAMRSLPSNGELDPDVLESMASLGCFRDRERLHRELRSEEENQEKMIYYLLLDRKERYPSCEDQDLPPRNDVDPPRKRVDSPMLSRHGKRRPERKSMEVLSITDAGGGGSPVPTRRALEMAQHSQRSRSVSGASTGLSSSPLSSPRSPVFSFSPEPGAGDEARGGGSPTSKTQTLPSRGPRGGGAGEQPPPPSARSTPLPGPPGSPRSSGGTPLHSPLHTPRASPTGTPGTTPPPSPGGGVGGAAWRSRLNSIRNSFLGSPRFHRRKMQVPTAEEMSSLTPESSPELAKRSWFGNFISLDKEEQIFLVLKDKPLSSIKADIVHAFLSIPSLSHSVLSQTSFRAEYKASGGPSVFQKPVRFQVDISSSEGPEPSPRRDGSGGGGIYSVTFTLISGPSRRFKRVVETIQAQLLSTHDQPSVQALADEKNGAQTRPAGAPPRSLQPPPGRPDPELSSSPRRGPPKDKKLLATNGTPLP
To be noted: at 0.1 µM.

Test [15] addresses T5, Serine/threonine-protein kinase BRSK1 (Homo sapiens). To be noted: at 1 µM.
The target in test [16] is T6, Serine/threonine-protein kinase BRSK2 (Homo sapiens) (UniProt Q8IWQ3).
T6 sequence (whole entry): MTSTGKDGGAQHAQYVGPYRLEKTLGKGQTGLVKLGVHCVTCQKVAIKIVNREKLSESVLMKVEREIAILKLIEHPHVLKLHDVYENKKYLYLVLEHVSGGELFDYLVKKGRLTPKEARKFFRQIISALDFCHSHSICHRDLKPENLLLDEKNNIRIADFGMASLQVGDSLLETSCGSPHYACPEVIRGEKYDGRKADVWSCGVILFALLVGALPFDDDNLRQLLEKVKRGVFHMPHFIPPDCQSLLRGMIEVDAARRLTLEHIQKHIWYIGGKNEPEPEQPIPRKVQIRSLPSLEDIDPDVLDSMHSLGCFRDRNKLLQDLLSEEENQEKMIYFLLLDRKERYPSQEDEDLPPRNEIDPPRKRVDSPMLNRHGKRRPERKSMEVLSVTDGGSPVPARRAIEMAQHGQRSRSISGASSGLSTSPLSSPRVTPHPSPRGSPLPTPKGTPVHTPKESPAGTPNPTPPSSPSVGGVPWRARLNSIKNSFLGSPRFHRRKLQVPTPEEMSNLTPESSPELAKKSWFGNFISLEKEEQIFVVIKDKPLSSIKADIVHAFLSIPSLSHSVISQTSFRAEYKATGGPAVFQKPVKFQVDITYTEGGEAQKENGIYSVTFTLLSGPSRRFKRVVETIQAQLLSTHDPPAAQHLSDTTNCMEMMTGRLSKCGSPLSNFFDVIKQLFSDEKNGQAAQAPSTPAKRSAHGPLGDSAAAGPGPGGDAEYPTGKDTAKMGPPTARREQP
The following applies: at 0.1 µM.

For test [17], the target named is T6, Serine/threonine-protein kinase BRSK2 (Homo sapiens). To be noted: at 1 µM.
The target of test [18] is Calcium/calmodulin-dependent protein kinase type 1D (Homo sapiens) (UniProt Q8IU85). To be noted: at 0.1 µM.
Calcium/calmodulin-dependent protein kinase type 1D (Homo sapiens), sequence (Q8IU85 whole entry, looked up): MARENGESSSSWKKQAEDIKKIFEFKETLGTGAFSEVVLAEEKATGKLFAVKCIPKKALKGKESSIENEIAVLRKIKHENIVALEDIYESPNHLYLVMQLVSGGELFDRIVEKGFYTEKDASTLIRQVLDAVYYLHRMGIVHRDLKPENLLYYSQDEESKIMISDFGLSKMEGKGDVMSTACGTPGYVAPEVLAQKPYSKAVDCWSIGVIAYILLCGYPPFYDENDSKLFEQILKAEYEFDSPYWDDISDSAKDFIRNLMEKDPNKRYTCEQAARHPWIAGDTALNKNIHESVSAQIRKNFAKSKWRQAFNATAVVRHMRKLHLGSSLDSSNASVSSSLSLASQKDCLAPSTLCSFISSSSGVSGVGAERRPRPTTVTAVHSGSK
The target is the same in test [19]. The following applies: at 1 µM.
Test [20] has as its target Calcium/calmodulin-dependent protein kinase type II subunit alpha (Homo sapiens) (UniProt Q9UQM7). To be noted: at 0.1 µM.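 Note: reported values are averages (mean inhibition of CAMK2A).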

Ribosomal protein S6 kinase alpha-6 (Homo sapiens), sequence (Q9UK32 whole entry): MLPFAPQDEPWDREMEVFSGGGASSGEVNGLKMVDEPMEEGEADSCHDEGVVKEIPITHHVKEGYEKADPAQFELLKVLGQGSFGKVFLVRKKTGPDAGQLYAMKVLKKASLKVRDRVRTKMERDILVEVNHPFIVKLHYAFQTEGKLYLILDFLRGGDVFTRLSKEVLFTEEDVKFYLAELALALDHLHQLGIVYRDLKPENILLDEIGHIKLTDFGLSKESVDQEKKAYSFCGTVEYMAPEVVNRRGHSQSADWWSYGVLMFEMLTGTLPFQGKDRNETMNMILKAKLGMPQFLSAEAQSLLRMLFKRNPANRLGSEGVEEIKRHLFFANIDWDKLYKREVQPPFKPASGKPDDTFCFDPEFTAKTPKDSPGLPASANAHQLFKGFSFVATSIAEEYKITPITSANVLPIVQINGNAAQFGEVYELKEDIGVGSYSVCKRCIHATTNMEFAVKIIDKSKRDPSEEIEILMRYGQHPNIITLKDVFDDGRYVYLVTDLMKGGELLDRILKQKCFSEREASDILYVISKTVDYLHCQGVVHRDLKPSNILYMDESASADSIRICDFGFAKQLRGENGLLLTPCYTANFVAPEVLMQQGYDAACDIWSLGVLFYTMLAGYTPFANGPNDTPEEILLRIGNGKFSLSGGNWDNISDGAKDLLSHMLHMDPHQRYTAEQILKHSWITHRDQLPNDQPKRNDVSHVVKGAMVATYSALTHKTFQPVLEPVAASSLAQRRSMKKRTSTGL
Calcium/calmodulin-dependent protein kinase type II subunit alpha (Homo sapiens), sequence (Q9UQM7 whole entry): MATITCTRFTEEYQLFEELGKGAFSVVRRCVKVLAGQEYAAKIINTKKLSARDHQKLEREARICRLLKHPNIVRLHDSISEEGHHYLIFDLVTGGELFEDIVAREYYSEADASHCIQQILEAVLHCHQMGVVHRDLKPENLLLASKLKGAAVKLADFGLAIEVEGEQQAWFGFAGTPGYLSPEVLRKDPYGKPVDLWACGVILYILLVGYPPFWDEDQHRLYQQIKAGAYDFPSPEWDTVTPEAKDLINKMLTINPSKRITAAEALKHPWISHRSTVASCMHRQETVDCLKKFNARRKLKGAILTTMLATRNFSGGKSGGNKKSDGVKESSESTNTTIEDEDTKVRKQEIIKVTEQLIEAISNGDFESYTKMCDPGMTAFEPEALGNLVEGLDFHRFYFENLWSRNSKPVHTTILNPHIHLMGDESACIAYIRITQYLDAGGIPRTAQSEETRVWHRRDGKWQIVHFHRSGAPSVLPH

As for `COc1ccc2ncnc(Nc3ccc(OCc4ccccc4)cc3)c2c1`, the inhibition (in general, the change of the read-out against control, counted positive when it falls) in test [1] was 0.55%; in test [2], 0.21%; in [3], 4.55%; in [4], -1.08%; in test [5], -0.13%; in test [6], 2.62%. Further, the inhibition in [7] amounted to 2.59%; in test [8] it was 2.15%; in test [9], 1.44%; in [10], 0.53%; in test [11], 2.09%; in [12], 0.25%. Further, the inhibition in [13] was -1.38%; in test [14] it was -0.52%; in test [15], 0.79%; in test [16] it was 2.22%; in test [17], 1.79%; in test [18], 0.63%. The inhibition was 1.33% in [19] and 0.65% in [20].

On to `CCS(=O)(=O)c1ccc(OC)c(Nc2nccc(N(C)c3ccc4c(C)n[nH]c4c3)n2)c1`, for which the inhibition in test [1] was -0.55%; in test [2] it was 2.43%; in test [3] it was 2.8%; in [4] it was 4.15%; in test [5], 2.6%; in test [6], 3.28%. The inhibition in test [7] was 1.75%; in test [8] it was 1.93%; in [9] it was 2.62%; in test [10], 2.9%; in test [11], 3.91%; in [12] it was -0.8%. For the same compound, the inhibition in test [13] was -2.26%; in test [14], 0.17%; in [15], 4.69%; in test [16] it was 3.82%; in test [17], 4.12%; in test [18] it was 3.64%. Besides, the inhibition in [19] was found to be 0.51%; in test [20], 2.57%.

Consider `C[C@@H](Oc1cc(-n2cnc3ccc(OCC4CCN(C)CC4)cc32)sc1C(N)=O)c1ccccc1C(F)(F)F`, for which the inhibition in test [1] was 54.9%; in [2], 0.5%; in test [3] it was 2.02%; in [4], -2.58%; in test [5] it was -0.14%; in test [6] it was -1.97%. The inhibition is -2.55% in test [7]; 5.76% in test [8]; 32.6% in test [9]; 2.88% in test [10]; 14% in [11]; 50.5% in [12]. Moreover, the inhibition in test [13] was found to be 76.6%; in test [14], 22.4%; in test [15] it was 61.1%; in test [16], 33.9%; in [17], 74.5%; in test [18], 0%. The inhibition in [19] is 4.15%; in test [20], -0.63%.

`COc1cc(Nc2nccc(-c3cnn4ncccc34)n2)cc(OC)c1`: the inhibition in test [1] is 6.06%; in test [2], 2.68%; in [3] it was 4.34%; in test [4], 1.68%; in test [5], -0.04%; in [6], 1.95%. The inhibition in [7] came to 2.1%; in [8], 3.39%; in test [9], 16.7%; in [10], 0.99%; in test [11], 17.4%; in [12], 69.1%. Further, the inhibition in test [13] was 84.8%; in test [14] it was 1.03%; in [15], 5.11%; in test [16], 0.3%; in test [17], 6.76%; in test [18], 0.86%. Also, the inhibition in test [19] was found to be 6.41%; in [20], 3.61%.
